From PubChem
Only a sample is shown.
aSyn UTR act – Activators via SNCA 5'UTR binding, MLPCN; alpha-synuclein 5'UTR reporter, activators screen; activity score, % (tested at 7.5 µM), hits read low; 7.1% of 300,000 active; AID 1814, 2009; in the data active = activity score below about -60%
Of the large screens only hits and unclear results are named; the others gave an inactive call.

Cc1ccc(NC(=O)c2ccc3ncsc3c2)cc1S(=O)(=O)N(C)C	aSyn UTR act -148
CCc1ccc(OCC(=O)O/N=C(\N)c2ccncc2)c(Br)c1	aSyn UTR act -136
OCC1CCCN(C(=S)Nc2ccc(Oc3ccccc3)cc2)C1 (configuration not stated)	aSyn UTR act -135
O=C(CNC(=O)c1ccc(Br)cc1)c1ccccc1	aSyn UTR act -94
CCOC(=O)CNC(=O)c1ccc(OCC(F)(F)F)cc1	aSyn UTR act -76
O=c1[nH]c(-c2cccnc2)nc2sc(-c3ccccc3)cc12	aSyn UTR act -119
NC(=O)CSc1nc(-c2ccccc2Cl)ns1	aSyn UTR act -121
O=C1c2ccccc2C(Nc2ccc3c(c2)OCCO3)N1Cc1ccc2c(c1)OCO2 (configuration not stated)	aSyn UTR act -72
CCN(CC)c1ccc(NC(=O)CCCCC(=O)Nc2ccc(N(CC)CC)cc2)cc1	none
O=[N+]([O-])c1cccc(-c2noc(-c3ccco3)n2)c1	aSyn UTR act -96
Fc1cccc(Cl)c1CSc1ccc(-c2cccnc2)nn1	aSyn UTR act -80
O=C(N/N=C\c1ccc([N+](=O)[O-])s1)c1cncc(Br)c1	none
Cc1nc(NCc2ccccc2)sc1C(=O)Nc1ccccc1	aSyn UTR act -148
Cn1cccc1/C=C1\SC(=Nc2cccc(O)c2)NC1=O	aSyn UTR act -241
N/C(=N\OC(=O)c1ccc2ccccc2c1)c1ccccc1Cl	aSyn UTR act -140
CCc1cc(C(=O)Nc2ccc(OC)nc2)sc1C	aSyn UTR act -95
COc1ccc(C2=Nn3c(nnc3-c3ccccc3OC)SC2)cc1OC	none
COc1ccc(-c2nnc(SCCc3ccccc3)n2N)cc1	aSyn UTR act -82.5
CN1CCc2c(sc(/N=C/c3cc(Cl)ccc3O)c2C#N)C1	aSyn UTR act -156.6
CCOC(=O)c1cnc(SCc2ccccc2)nc1N	aSyn UTR act -183
O=C(Nc1cccnc1)c1cc2c(ccc3ccccc32)o1	aSyn UTR act -104
COc1ccc(C=C(c2nc3ccccc3s2)c2nc3ccccc3s2)cc1O	aSyn UTR act -281
C(=N\Nc1ncnc2ccccc12)/c1ccccc1	aSyn UTR act -212.4
CCN(C(=O)c1cc2c(=O)n3ccccc3nc2n1C)C1CCCCC1	aSyn UTR act -75
O=C(Nc1ccc2nc(-c3cccs3)[nH]c2c1)c1cccs1	aSyn UTR act -223
Cc1c2cnn(CC(=O)NC3CCCC3)c(=O)c2c(C)n1Cc1ccccc1	aSyn UTR act -100
COc1cc(/C=N/Nc2nc3ccccc3o2)cc(OC)c1O	aSyn UTR act -86
COC(=O)c1sc2nc3c(cc2c1N)C(=O)CC(C)(C)C3	aSyn UTR act -69
O=C(Nc1nnc(CC2=CCCCC2)s1)c1cccs1	aSyn UTR act -93
Cc1cnc(NC(=O)C2COc3ccccc3O2)s1 (configuration not stated)	none
COc1ccc2cc(C(=O)/C=C/c3cc(OC)c(O)c(OC)c3)ccc2c1	aSyn UTR act -71
Cc1csc(NC(=O)c2ccccc2O)n1	aSyn UTR act -84.4
COc1cccc(/C=N/Nc2nc3ccccc3[nH]2)c1OC	aSyn UTR act -106.2
COc1ccc(CCN2CCCC(CN(C)C(=O)c3cc(C)oc3C)C2)cc1 (configuration not stated)	aSyn UTR act -149
Cc1cnc(NC(=O)CSc2nnc(-c3ccccc3)o2)s1	aSyn UTR act -139
Cc1ccc(N/N=C/C=C/c2ccco2)cc1	aSyn UTR act -157
O=C(NCc1ccco1)c1cc(-c2cccc(Cl)c2)on1	aSyn UTR act -92
CCN(CC)c1ccc(/C=N/NC(=O)Cc2cccs2)c(O)c1	none
CCOC(=O)CN1C(=O)S/C(=C/c2cc(C)n(-c3ccccn3)c2C)C1=O	aSyn UTR act -149.8
COc1ccccc1NC(=O)c1ccc2nsnc2c1	aSyn UTR act -112
O=C1c2ccccc2C(=O)c2c1oc(C(F)(F)F)c2C(=O)c1ccccc1	none
Cc1ccc(NC(=O)C(=O)c2c[nH]c3ccccc23)cc1	aSyn UTR act -169
CCN(CC)c1ccc(/C=N/Nc2ccccc2)c(O)c1	aSyn UTR act -61.7
Cc1ccc(NC(=O)NCCCN2CCCC2=O)cc1Cl	aSyn UTR act -66
COc1cccc(-c2cc(=O)c3cc(NC(=O)c4ccc(Cl)cc4)ccc3[nH]2)c1	aSyn UTR act -68
O=C(Nc1cc(C(F)(F)F)ccc1N1CCOCC1)c1ccc2ccccc2n1	aSyn UTR act -80.2
CCOc1ccc(NC(=S)c2ccc3ccccc3n2)cc1	aSyn UTR act -67
COc1ccc(NS(=O)(=O)c2cc(C)ccc2NC(=O)c2cc(C)oc2C)cc1	none
CC(C)c1cc(C(=O)Nc2cc(Cl)ccc2O)no1	aSyn UTR act -290
CCOC(=O)C(Nc1ccc2ccccc2c1)C(=O)OCC	aSyn UTR act -138.1
COc1nc(C)ccc1-c1noc(-c2ccncc2)n1	aSyn UTR act -125
COc1cccc(NC(=S)N2CCC(c3ccc(C)cc3)C2)c1 (configuration not stated)	aSyn UTR act -66
C(=C\c1ccc2ccccc2n1)/c1ccccc1	none
O=C(CSc1nnc(-c2ccc(F)cc2)o1)N1CCCCC1	aSyn UTR act -88.2
COc1ccc(Nc2nccc3c2nnn3C)cc1	aSyn UTR act -144.2
Cc1cc(OCc2nc(-c3cccnc3)no2)c(C)cc1Br	aSyn UTR act -68.5
CCOc1cccc(C(=O)NC(=S)Nc2ccc3c(c2)OCCO3)c1	aSyn UTR act -87.3
CCOc1ccc(-c2nc(CSCC(=O)N3CCN(c4cccc(OC)c4)CC3)c(C)o2)cc1	none
C#C[C@]1(O)CC[C@H]2[C@@H]3CCc4cc(OC5CCCC5)ccc4[C@H]3CC[C@@]21C	aSyn UTR act -75.5
COc1ccc(/C=C2\N=C(SC)N(C)C2=O)cc1	aSyn UTR act -62.8
Cc1cc(C(=O)COC(=O)c2ccc([N+](=O)[O-])o2)c(C)n1CC1CCCO1 (configuration not stated)	aSyn UTR act -127.9
[O-]/C(=C(\C(=S)Nc1ccc(SC(F)F)cc1)[n+]1ccccc1)c1ccc(Cl)cc1Cl	aSyn UTR act -71.5
Cn1c(-c2ccccc2)cnc1SCC(=O)N1CCCCC1	none
Cc1cc(C)n(-c2nc(-c3cccc(Cl)c3)cs2)n1	aSyn UTR act -102
COC(=O)c1ccc(/C=C(\C#N)c2ccccn2)cc1	aSyn UTR act -132
Cc1ccc(/C=N/Nc2nncc(-c3ccccc3)n2)o1	aSyn UTR act -99
CC(C)c1ccc2nc(N)sc2c1	aSyn UTR act -107
O=C(Nc1ccccc1)c1ccc(-c2ccccc2Cl)o1	aSyn UTR act -178.1
O=C(N=C1c2ccccc2CN1c1ccc(F)cc1)c1ccc(Cl)nc1	aSyn UTR act -94
COc1ccc(C(=O)/C=C/Nc2ccccn2)c(OC)c1	aSyn UTR act -159.9
CC1CCc2onc(C(=O)NCc3ccco3)c2C1 (configuration not stated)	aSyn UTR act -64
CCOC(=O)c1c(C)[nH]c(N=Nc2ccccc2)c1C	aSyn UTR act -143
COC(=O)c1ccc(N2CCN(C)CC2)c(NC(=O)COc2ccc(OC)cc2)c1	aSyn UTR act -67.9
COc1cccc(NC(=O)Nc2ccc(C)c(Cl)c2)c1	aSyn UTR act -157
CC(=O)Cc1nsc(NC(=O)c2cccs2)n1	aSyn UTR act -66.8
O=c1c2ccccc2cnn1CCOc1cccc(Br)c1	aSyn UTR act -153
Cn1c(=NC(=O)COc2ccccc2)sc2ccccc21	aSyn UTR act -148
CCN(CC)c1ccc(/C=N/NC(=O)c2ccccn2)cc1	aSyn UTR act -125
COc1ccc(N2CCN(C(=O)CSc3ncccc3-c3nc4ccccc4[nH]3)CC2)cc1	aSyn UTR act -114.1
CC(=O)N(C)c1ccc(N=NC2C(=O)N(C(N)=S)N=C2C)cc1 (configuration not stated)	aSyn UTR act -92.9
